Results published in PubChem BioAssay AID1159580 (chemical genetic matrix, 2015).
The campaign covered roughly 5,500 compounds. About 2,000 (36%) were called active. Roughly 18% stayed inconclusive and do not appear here. Rule as the data show it: active = normalized growth mostly below about 0.91 (no sharp cut-off); inconclusive = no clear call, values can overlap the other calls; inactive = mostly above about 0.92. The list shows a part of the results.

Assay: chemical genetic growth profiling, strain panel (AID 1159580);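 also: tested at 20 µM; growth read once vehicle control cultures reached saturation at 30 °C; 1 = growth at the plate median or of vehicle wells; lower values mean less growth of the strain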
Conditions: growth OD

Measured: normalized growth

Cc1onc(-c2ccccc2)c1C(=O)NC1C(=O)N2[C@@H]1SC(C)(C)[C@@H]2C(=O)O (some centres not stated)
inactive: S. cerevisiae deletion strains, locus YJR075W, strain HOC1, stronger effect = lower value 1.02 | S. cerevisiae deletion strains, locus YKL009W, strain mrt4, stronger effect = lower value 1.01 | S. cerevisiae deletion strains, locus YKL068W, stronger effect = lower value 1.01 | S. cerevisiae deletion strains, locus YKL085W, strain MDH1 (second series), stronger effect = lower value 1.01 | S. cerevisiae deletion strains, locus YKL085W, strain MDH1, stronger effect = lower value 1.01 | S. cerevisiae deletion strains, locus YKL160W, strain elf1, stronger effect = lower value 1.06 | S. cerevisiae deletion strains, locus YKL190W, strain CNB1, stronger effect = lower value 1.01 | S. cerevisiae deletion strains, locus YKR001C, strain vps1, stronger effect = lower value 1.01 | S. cerevisiae deletion strains, locus YKR026C, strain gcn3, stronger effect = lower value 1.02 | S. cerevisiae deletion strains, locus YKR091W, strain srl3, stronger effect = lower value 1.01 | S. cerevisiae deletion strains, locus YLL001W, strain dnm1, stronger effect = lower value 1.02 | S. cerevisiae deletion strains, locus YLL026W, stronger effect = lower value 1.01 | S. cerevisiae deletion strains, locus YLL041C, strain sdh2, stronger effect = lower value 1.01 | S. cerevisiae deletion strains, locus YLR027C, strain aat2, stronger effect = lower value 1.01 | S. cerevisiae deletion strains, locus YLR039C, strain RIC1, stronger effect = lower value 1.01 | S. cerevisiae deletion strains, locus YLR058C, strain SHM2, stronger effect = lower value 1.01 | S. cerevisiae deletion strains, locus YLR102C, strain apc9, stronger effect = lower value 1 | S. cerevisiae deletion strains, locus YLR113W, strain HOG1, stronger effect = lower value 0.975 | S. cerevisiae deletion strains, locus YLR221C, strain rsa3, stronger effect = lower value 1.03 | S. cerevisiae deletion strains, locus YLR258W, strain gsy2, stronger effect = lower value 1.02 | S. cerevisiae deletion strains, locus YLR262C, strain YPT6 (second series), stronger effect = lower value 1.05 | S. cerevisiae deletion strains, locus YLR262C, strain YPT6, stronger effect = lower value 1.04 | S. cerevisiae deletion strains, locus YLR268W, strain sec22, stronger effect = lower value 1.05 | S. cerevisiae deletion strains, locus YLR320W, strain mms22, stronger effect = lower value 1.04 | S. cerevisiae deletion strains, locus YLR330W, strain CHS5, stronger effect = lower value 1.01 | S. cerevisiae deletion strains, locus YLR342W, strain FKS1 (second series), stronger effect = lower value 1.01 | S. cerevisiae deletion strains, locus YLR342W, strain FKS1, stronger effect = lower value 1.02 | S. cerevisiae deletion strains, locus YLR357W, strain rsc2, stronger effect = lower value 1.09 | S. cerevisiae deletion strains, locus YLR370C, strain arc18, stronger effect = lower value 1.02 | S. cerevisiae deletion strains, locus YLR371W, strain rom2, stronger effect = lower value 1.01 | S. cerevisiae deletion strains, locus YLR384C, strain iki3, stronger effect = lower value 1.03 | S. cerevisiae deletion strains, locus YLR418C, strain cdc73, stronger effect = lower value 0.998 | S. cerevisiae deletion strains, locus YML016C, strain PPZ1, stronger effect = lower value 1.01 | S. cerevisiae deletion strains, locus YML032C, strain rad52, stronger effect = lower value 1.03 | S. cerevisiae deletion strains, locus YML120C, strain ndi1, stronger effect = lower value 1.02 | S. cerevisiae deletion strains, locus YML124C, strain tub3, stronger effect = lower value 1.01 | S. cerevisiae deletion strains, locus YMR058W, strain fet3, stronger effect = lower value 1.01 | S. cerevisiae deletion strains, locus YMR078C, strain ctf18, stronger effect = lower value 1.01 | S. cerevisiae deletion strains, locus YMR125W, strain sto1, stronger effect = lower value 1.02 | S. cerevisiae deletion strains, locus YMR129W, stronger effect = lower value 1.01 | S. cerevisiae deletion strains, locus YMR205C, strain PFK2, stronger effect = lower value 1.05 | S. cerevisiae deletion strains, locus YMR223W, strain ubp8, stronger effect = lower value 0.975 | S. cerevisiae deletion strains, locus YMR231W, strain pep5, stronger effect = lower value 1.02 | S. cerevisiae deletion strains, locus YMR263W, strain SAP30, stronger effect = lower value 1.01 | S. cerevisiae deletion strains, locus YMR307W, strain GAS1, stronger effect = lower value 0.981 | S. cerevisiae deletion strains, locus YNL067W, strain RPL9B, stronger effect = lower value 1.02 | S. cerevisiae deletion strains, locus YNL071W, strain lat1, stronger effect = lower value 1.01 | S. cerevisiae deletion strains, locus YNL128W, strain TEP1, stronger effect = lower value 1 | S. cerevisiae deletion strains, locus YNL153C, strain GIM3, stronger effect = lower value 1.01 | S. cerevisiae deletion strains, locus YNL183C, strain NPR1, stronger effect = lower value 0.946 | S. cerevisiae deletion strains, locus YNL209W, strain ssb2, stronger effect = lower value 1.01 | S. cerevisiae deletion strains, locus YNL233W, strain BNI4, stronger effect = lower value 1 | S. cerevisiae deletion strains, locus YNL248C, strain rpa49, stronger effect = lower value 1.01 | S. cerevisiae deletion strains, locus YNL250W, strain rad50, stronger effect = lower value 1.01 | S. cerevisiae deletion strains, locus YNL271C, strain bni1, stronger effect = lower value 1.01 | S. cerevisiae deletion strains, locus YNL298W, strain CLA4, stronger effect = lower value 1.02 | S. cerevisiae deletion strains, locus YNL307C, strain MCK1, stronger effect = lower value 1.01 | S. cerevisiae deletion strains, locus YNL322C, strain KRE1 (second series), stronger effect = lower value 1.03 | S. cerevisiae deletion strains, locus YNL322C, strain KRE1, stronger effect = lower value 1 | S. cerevisiae deletion strains, locus YNR049C, strain mso1, stronger effect = lower value 1.02 | S. cerevisiae deletion strains, locus YNR052C, strain pop2, stronger effect = lower value 1 | S. cerevisiae deletion strains, locus YOL006C, strain TOP1, stronger effect = lower value 1.02 | S. cerevisiae deletion strains, locus YOL012C, strain htz1 0.833 | S. cerevisiae deletion strains, locus YOL147C, strain pex11, stronger effect = lower value 1.01 | S. cerevisiae deletion strains, locus YOR001W, strain rrp6, stronger effect = lower value 0.971 | S. cerevisiae deletion strains, locus YOR061W, strain CKA2, stronger effect = lower value 1.01 | S. cerevisiae deletion strains, locus YOR069W, strain VPS5, stronger effect = lower value 1.01 | S. cerevisiae deletion strains, locus YOR070C, strain gyp1, stronger effect = lower value 1.02 | S. cerevisiae deletion strains, locus YOR080W, strain dia2, stronger effect = lower value 1.02 | S. cerevisiae deletion strains, locus YOR083W, strain WHI5, stronger effect = lower value 1.04 | S. cerevisiae deletion strains, locus YOR106W, strain vam3, stronger effect = lower value 1.03 | S. cerevisiae deletion strains, locus YOR136W, strain idh2, stronger effect = lower value 0.992 | S. cerevisiae deletion strains, locus YOR144C, strain elg1, stronger effect = lower value 1.01 | S. cerevisiae deletion strains, locus YOR184W, strain ser1, stronger effect = lower value 1.01 | S. cerevisiae deletion strains, locus YOR231W, strain MKK1, stronger effect = lower value 1.01 | S. cerevisiae deletion strains, locus YOR265W, strain rbl2, stronger effect = lower value 1.01 | S. cerevisiae deletion strains, locus YOR270C, strain vph1, stronger effect = lower value 1.02 | S. cerevisiae deletion strains, locus YOR290C, strain snf2, stronger effect = lower value 1.02 | S. cerevisiae deletion strains, locus YOR316C, strain cot1, stronger effect = lower value 1.01 | S. cerevisiae deletion strains, locus YPL051W, strain arl3, stronger effect = lower value 1.01 | S. cerevisiae deletion strains, locus YPL055C, strain LGE1, stronger effect = lower value 1.05 | S. cerevisiae deletion strains, locus YPL078C, strain atp4, stronger effect = lower value 1.01 | S. cerevisiae deletion strains, locus YPL106C, strain sse1, stronger effect = lower value 1.04 | S. cerevisiae deletion strains, locus YPL240C, strain hsp82, stronger effect = lower value 1.02 | S. cerevisiae deletion strains, locus YPL241C, strain CIN2, stronger effect = lower value 1.01 | S. cerevisiae deletion strains, locus YPL256C, strain CLN2, stronger effect = lower value 0.98 | S. cerevisiae deletion strains, locus YPR119W, strain clb2, stronger effect = lower value 1 | S. cerevisiae deletion strains, locus YPR141C, strain kar3, stronger effect = lower value 1.02 | S. cerevisiae deletion strains, locus YPR163C, strain tif3, stronger effect = lower value 1.02 | S. cerevisiae deletion strains, locus YPR167C, strain met16, stronger effect = lower value 1.01 | S. cerevisiae deletion strains, strain wtn01, stronger effect = lower value 1.04 | S. cerevisiae strains, strain wild type, stronger effect = lower value 1
